Test results published in the supplement of paper PMC11732987, “Enantioselective OTUD7B fragment discovery through chemoproteomics screening and high-throughput optimisation” (Communications Chemistry, 2025).

Tests used:
Experiment in all cases: log2 ratio of Biotin-Ahx-Ub-VS probe labelling (fragment/DMSO); higher = less target engagement (more negative = stronger competition), active = hit call of the paper (q ≤ 0.05, log2 ratio ≤ -1)
Conditions in all cases: compound concentration: 200 uM; treatment time: 3 h
[1] = molecular target: T1, USP42 (UniProt Q9H9J4)
T1 sequence (whole entry): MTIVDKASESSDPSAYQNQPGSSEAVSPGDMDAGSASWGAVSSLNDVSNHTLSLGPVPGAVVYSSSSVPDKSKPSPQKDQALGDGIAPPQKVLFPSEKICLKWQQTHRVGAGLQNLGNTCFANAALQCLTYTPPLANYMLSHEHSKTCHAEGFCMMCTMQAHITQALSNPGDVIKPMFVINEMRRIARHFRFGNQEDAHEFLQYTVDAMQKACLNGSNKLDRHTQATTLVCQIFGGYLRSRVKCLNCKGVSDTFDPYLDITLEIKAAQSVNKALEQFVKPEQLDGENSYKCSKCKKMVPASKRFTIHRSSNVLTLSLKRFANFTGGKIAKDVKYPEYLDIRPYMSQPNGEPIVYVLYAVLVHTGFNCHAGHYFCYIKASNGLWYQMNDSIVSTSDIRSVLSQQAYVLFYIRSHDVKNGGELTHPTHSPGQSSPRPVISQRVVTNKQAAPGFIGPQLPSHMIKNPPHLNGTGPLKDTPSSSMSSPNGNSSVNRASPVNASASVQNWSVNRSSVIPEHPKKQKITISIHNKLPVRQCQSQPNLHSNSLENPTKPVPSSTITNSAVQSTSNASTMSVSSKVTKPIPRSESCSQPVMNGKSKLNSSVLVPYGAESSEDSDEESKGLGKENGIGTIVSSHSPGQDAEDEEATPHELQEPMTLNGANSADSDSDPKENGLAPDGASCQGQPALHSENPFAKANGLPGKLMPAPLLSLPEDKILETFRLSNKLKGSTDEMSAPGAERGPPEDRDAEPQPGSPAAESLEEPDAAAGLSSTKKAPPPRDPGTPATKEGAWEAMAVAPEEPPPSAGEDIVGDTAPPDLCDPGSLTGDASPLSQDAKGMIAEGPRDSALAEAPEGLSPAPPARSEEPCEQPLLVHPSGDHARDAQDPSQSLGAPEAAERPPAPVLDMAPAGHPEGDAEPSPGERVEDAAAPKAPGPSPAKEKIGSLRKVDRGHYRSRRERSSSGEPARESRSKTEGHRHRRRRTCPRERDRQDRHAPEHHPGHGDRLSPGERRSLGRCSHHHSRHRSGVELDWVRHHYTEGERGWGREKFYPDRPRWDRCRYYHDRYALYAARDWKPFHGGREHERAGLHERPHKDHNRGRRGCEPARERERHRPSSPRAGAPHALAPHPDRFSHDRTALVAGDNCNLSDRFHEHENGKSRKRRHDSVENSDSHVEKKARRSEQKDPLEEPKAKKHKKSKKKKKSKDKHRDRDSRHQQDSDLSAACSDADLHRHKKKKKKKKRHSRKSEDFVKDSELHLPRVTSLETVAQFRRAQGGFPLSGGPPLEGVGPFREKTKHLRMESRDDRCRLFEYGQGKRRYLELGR
Summary of the method: (§1)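 HEK293T lysate (495 µg per sample, in Tris/CHAPS/IGEPAL buffer with protease inhibitors) was treated in triplicate with fragment at 200 µM or with DMSO for 3 h. It was then treated with Biotin-Ahx-Ub-VS (0.5 µM final) for 1 h. Labelled DUBs were NeutrAvidin-enriched, digested with LysC and trypsin, and run by diaPASEF LC-MS/MS. Spectronaut label-free quantities were global-median-normalised. Values are average log2 ratios fragment/DMSO by unpaired t-test, using proteins with ≥2 unique peptides.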

[2] = molecular target: USP46 (UniProt P62068)
USP46, sequence (P62068 whole entry): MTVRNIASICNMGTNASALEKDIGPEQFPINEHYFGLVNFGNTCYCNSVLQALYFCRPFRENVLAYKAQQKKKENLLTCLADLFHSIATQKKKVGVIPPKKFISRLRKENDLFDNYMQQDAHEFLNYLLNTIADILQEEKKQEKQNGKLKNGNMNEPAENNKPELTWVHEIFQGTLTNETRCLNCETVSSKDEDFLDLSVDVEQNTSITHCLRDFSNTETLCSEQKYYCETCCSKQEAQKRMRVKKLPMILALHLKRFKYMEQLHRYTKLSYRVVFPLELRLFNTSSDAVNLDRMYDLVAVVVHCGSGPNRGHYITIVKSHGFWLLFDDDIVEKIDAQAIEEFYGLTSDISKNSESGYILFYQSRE
Summary of the method: as §1

[3] = molecular target: T2, USP47 (UniProt Q96K76)
T2 sequence (whole entry): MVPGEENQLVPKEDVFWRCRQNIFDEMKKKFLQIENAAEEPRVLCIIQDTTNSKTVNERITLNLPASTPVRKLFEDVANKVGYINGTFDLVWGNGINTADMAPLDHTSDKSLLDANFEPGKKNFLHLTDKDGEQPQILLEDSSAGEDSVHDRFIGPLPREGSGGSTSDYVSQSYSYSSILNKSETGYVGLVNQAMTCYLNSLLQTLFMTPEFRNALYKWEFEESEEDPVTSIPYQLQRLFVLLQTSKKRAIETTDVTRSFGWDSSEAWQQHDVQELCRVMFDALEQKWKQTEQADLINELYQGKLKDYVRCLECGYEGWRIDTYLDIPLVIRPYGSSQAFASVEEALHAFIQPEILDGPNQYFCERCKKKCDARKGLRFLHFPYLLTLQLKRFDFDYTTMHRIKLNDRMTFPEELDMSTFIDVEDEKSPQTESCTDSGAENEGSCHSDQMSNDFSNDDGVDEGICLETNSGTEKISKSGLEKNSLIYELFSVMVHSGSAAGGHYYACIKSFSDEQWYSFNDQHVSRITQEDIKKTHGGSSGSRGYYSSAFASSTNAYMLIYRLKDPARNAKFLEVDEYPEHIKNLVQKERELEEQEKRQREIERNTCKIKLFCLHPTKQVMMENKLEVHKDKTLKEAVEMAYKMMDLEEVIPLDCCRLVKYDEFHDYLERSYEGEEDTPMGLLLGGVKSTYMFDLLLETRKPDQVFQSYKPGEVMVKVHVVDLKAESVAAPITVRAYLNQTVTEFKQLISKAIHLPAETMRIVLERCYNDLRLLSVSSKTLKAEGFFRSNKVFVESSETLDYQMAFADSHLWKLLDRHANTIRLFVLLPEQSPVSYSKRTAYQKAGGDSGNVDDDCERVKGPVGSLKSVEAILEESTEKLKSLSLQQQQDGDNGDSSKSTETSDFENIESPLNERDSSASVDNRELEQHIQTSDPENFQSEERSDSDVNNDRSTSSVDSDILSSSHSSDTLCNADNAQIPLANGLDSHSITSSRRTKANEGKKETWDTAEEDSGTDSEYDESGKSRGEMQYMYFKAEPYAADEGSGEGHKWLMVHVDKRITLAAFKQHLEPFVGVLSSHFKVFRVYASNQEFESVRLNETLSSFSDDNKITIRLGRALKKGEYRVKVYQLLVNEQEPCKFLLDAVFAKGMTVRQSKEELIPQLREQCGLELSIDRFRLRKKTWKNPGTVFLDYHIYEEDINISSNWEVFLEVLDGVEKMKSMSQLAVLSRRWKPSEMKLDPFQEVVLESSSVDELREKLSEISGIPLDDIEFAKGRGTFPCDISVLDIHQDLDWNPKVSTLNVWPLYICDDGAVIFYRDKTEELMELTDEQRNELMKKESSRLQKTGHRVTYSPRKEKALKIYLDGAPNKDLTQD
Summary of the method: as §1

[4] = molecular target: T3, USP48 (UniProt Q86UV5)
T3 sequence (whole entry): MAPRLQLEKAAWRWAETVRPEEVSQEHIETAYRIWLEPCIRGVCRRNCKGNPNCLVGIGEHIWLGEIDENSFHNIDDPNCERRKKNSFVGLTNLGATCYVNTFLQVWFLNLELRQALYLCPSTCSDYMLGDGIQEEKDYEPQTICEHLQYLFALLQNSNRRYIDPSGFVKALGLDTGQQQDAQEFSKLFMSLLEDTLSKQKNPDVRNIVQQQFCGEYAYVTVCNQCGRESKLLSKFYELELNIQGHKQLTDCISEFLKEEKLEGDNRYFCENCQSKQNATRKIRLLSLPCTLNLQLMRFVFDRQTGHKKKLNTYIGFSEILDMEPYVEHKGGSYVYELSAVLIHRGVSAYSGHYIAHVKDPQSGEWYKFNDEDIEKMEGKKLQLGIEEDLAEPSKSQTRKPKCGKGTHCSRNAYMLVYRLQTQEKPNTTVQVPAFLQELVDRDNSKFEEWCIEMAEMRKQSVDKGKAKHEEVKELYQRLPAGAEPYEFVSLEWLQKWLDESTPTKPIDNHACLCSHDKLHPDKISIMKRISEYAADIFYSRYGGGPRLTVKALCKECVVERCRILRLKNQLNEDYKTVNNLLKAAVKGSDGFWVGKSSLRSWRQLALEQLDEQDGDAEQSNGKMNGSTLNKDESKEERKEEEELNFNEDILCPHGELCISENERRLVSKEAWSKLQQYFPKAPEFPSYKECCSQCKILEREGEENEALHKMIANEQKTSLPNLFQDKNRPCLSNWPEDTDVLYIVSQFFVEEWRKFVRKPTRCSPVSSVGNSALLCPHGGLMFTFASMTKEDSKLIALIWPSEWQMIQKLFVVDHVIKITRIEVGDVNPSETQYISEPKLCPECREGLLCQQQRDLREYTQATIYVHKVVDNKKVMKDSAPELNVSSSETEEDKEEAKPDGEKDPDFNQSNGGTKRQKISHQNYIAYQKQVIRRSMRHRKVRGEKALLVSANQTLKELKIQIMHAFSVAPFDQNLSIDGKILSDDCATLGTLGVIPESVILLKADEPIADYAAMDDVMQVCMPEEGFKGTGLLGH
Summary of the method: as §1

[5] = molecular target: T4, USP5 (UniProt P45974)
T4 sequence (whole entry): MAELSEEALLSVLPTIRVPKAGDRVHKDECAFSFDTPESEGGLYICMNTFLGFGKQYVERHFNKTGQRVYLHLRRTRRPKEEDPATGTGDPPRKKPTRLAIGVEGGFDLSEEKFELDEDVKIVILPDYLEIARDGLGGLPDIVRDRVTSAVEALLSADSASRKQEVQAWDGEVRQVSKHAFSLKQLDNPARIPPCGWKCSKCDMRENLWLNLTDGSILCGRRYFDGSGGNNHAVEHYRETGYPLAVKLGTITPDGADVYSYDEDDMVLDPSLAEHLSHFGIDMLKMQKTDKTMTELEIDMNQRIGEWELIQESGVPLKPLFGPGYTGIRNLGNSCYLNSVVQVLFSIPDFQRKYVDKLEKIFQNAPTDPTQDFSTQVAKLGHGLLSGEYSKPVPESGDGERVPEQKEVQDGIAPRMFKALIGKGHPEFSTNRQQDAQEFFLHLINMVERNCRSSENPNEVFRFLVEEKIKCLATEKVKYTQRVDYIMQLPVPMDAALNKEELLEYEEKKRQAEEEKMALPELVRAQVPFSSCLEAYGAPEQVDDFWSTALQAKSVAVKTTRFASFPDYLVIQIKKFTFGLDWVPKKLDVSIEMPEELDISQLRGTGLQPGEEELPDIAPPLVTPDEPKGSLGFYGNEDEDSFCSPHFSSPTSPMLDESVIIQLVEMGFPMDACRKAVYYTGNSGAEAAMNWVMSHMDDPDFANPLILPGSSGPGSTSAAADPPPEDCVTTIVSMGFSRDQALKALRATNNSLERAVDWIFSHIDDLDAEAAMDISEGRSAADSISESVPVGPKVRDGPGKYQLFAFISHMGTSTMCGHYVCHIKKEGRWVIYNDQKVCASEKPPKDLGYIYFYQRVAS
Summary of the method: as §1

[6] = molecular target: USP54 (UniProt Q70EL1)
USP54, sequence (Q70EL1 whole entry): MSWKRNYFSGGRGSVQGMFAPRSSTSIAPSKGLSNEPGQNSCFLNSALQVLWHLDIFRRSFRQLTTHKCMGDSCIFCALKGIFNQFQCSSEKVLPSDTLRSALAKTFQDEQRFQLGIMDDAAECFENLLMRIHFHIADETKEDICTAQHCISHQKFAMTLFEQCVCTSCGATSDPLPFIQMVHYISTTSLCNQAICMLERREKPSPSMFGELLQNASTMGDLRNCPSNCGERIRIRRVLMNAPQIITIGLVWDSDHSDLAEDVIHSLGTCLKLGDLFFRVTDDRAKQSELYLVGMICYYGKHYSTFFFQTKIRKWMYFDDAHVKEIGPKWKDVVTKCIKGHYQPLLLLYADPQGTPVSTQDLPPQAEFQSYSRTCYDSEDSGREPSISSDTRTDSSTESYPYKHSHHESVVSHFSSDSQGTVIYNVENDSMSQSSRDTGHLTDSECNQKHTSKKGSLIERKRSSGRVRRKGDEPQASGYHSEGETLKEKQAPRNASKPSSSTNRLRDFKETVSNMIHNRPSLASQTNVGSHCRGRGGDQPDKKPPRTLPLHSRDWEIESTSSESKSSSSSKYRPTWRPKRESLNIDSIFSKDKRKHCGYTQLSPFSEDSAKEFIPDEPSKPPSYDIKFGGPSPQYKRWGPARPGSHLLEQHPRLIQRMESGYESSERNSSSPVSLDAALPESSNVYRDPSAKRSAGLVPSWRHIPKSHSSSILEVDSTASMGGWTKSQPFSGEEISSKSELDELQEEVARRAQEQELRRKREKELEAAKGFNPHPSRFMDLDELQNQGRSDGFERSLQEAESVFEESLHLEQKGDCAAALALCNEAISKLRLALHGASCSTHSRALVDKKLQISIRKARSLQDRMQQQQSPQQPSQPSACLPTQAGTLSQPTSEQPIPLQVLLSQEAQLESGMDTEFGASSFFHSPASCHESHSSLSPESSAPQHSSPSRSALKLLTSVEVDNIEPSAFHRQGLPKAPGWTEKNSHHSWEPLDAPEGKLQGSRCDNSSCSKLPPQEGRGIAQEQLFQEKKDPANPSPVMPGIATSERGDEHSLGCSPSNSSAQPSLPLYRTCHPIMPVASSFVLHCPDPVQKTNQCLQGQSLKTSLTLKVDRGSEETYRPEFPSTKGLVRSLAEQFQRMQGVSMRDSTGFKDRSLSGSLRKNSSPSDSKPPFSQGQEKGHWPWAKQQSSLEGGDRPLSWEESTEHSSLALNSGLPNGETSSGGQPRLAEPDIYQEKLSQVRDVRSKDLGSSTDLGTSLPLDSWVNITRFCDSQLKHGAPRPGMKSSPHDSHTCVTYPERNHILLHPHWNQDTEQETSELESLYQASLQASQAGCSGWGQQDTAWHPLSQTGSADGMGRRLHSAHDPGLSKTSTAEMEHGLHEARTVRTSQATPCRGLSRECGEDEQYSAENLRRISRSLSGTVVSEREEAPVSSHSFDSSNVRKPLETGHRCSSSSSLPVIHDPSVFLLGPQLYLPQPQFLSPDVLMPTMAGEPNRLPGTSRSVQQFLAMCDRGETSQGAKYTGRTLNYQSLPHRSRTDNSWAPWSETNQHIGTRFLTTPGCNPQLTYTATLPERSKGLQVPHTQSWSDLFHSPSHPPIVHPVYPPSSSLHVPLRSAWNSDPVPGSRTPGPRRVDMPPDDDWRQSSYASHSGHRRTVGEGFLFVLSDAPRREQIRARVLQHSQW
Summary of the method: as §1

[7] = molecular target: USP7 (UniProt Q93009)
USP7, sequence (Q93009 whole entry, looked up): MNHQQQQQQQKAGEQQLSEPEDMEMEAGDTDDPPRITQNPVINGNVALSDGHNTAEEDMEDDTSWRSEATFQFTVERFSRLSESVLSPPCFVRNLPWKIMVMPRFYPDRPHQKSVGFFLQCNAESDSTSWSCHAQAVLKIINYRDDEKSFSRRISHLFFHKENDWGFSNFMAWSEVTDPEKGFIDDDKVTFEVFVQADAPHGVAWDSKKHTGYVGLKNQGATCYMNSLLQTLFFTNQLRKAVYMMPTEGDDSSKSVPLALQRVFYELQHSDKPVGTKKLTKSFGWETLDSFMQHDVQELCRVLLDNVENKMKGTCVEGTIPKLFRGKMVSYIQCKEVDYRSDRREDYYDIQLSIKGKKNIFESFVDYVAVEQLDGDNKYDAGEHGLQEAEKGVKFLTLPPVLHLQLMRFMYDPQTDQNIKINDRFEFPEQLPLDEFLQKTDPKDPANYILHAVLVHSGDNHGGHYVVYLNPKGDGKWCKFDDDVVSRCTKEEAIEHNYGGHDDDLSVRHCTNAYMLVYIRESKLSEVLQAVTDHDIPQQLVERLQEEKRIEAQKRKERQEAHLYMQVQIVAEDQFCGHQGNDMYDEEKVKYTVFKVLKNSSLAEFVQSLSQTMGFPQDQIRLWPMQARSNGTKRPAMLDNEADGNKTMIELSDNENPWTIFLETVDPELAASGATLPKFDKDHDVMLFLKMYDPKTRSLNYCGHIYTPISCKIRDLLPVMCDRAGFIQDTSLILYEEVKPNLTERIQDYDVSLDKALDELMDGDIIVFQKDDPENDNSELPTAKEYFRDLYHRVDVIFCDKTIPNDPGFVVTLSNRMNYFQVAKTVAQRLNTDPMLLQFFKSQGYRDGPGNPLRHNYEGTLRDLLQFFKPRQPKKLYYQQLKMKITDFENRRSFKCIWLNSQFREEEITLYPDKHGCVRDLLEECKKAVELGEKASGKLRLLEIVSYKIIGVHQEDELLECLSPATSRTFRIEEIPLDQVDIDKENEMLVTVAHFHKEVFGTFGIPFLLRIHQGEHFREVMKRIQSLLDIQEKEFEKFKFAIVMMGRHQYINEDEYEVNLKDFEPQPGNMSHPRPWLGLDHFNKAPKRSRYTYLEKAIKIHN
Summary of the method: as §1

[8] = molecular target: T5, USP8 (UniProt P40818)
T5 sequence (whole entry): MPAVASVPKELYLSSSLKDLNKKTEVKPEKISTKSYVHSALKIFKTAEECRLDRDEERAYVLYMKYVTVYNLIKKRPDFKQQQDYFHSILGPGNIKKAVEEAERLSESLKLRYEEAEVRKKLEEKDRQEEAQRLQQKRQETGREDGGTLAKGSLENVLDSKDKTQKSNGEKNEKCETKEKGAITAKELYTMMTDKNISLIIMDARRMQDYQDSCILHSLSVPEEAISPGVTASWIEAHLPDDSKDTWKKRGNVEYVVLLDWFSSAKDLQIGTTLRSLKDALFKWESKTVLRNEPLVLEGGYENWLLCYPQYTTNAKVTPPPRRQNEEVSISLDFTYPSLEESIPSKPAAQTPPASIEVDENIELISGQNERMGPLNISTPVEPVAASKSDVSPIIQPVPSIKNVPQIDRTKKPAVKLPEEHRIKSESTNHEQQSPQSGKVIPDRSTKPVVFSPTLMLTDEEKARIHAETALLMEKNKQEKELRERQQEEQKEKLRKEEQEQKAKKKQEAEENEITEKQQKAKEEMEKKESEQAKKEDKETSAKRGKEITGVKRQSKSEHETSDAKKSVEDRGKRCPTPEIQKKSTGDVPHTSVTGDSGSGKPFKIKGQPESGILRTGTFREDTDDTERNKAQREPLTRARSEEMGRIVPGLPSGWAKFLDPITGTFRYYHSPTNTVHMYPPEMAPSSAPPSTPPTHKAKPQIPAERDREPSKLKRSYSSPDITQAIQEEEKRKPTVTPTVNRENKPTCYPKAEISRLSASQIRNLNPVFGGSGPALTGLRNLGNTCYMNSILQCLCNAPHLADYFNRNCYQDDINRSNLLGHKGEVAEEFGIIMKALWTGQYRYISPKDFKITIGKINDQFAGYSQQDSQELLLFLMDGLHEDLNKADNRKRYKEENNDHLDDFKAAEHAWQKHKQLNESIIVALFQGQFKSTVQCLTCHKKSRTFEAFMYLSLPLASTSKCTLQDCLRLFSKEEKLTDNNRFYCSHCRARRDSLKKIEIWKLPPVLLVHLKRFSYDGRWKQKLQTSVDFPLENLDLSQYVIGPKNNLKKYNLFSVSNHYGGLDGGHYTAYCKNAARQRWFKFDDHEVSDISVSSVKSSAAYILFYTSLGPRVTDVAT
Summary of the method: as §1

Measured: log2 ratio of Biotin-Ahx-Ub-VS probe labelling

O=C(CCl)N1CCOC2(CCC2)CC1
inactive: [1] -0.307 | [2] 0.0174 | [3] -0.785 | [4] -0.374 | [5] 0.235 | [6] -0.505 | [7] -0.145 | [8] -0.275
